From PubChem BioAssay
HCMV antiviral: qHTS Assay for inhibitors of the human cytomegalovirus (HCMV); HFF cells, HCMV-luciferase reporter, 72 h; hits give low values; activity change, negative = inhibition, % at 57.5 µM; hit rate 4.5% among 410,000; AID 1259415, 2018; in the data active = activity change below about -60%; inconclusive = no clear call, values can overlap the other calls; inactive = above about -39%
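HFF cells seeded 16 h at 37C, treated with compounds, infected with luciferase-reporter HCMV at MOI 1 PFU/cell; luciferase read at 72 h post infection, normalized to buffer-only and Salinomycin controls.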
Pf growth 96h: Primary qHTS for delayed death inhibitors of the malarial parasite plastid, 96 hour incubation. Potency, µM (highest dose often 28.7 µM), actives largely listed as inhibitors. P. falciparum luciferase reporter growth, 96 h. hit rate 6.9% among 320,000. AID 504834, 2011
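Luminescence readout: decreased luciferase signal marks inhibited growth of reporter-expressing P. falciparum in infected red cells (2% hematocrit, 0.05% parasitemia final), exposed to compound two generations (96 h, 37 C, 5% CO2).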
Pf growth 48h: Primary qHTS for delayed death inhibitors of the malarial parasite plastid, 48 hour incubation | P. falciparum luciferase growth in erythrocytes, 48 h | Potency, µM (highest dose often 28.7 µM), most hits filed as inhibitors | hit rate 5.9% among 310,000
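Compounds are pin-transferred into medium, infected erythrocytes (2% hematocrit, 0.1% parasitemia final) are added, and plates sit one parasite generation at 37 C in 5% CO2. Detection reagent is then added and luminescence measured.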
HCV inh: qHTS Assay for Inhibitors of Hepatitis C Virus (HCV). hit rate 3.4% among 340,000. Huh7.5.1 HCVcc-Cre infection, luciferase reporter, 44 h. Potency, µM (titrated, usually from 41.8 µM), most hits filed as inhibitors
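Reporter virus HCVcc-Cre (~0.5 moi) infects cells exposed to compound; seeding density 1,000 cells/well with 4 h settling beforehand. Luminescence, 15 sec read, taken 44 h post-infection following a 15 min RT substrate incubation.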
SARS PLP yeast: qHTS of Yeast-based Assay for SARS-CoV PLP; AID 485353, 2010; hit rate 0.19% among 330,000; S. cerevisiae expressing SARS-CoV PLpro, growth rescue; Potency, µM (titrated, usually from 32.9 µM), usual class: activators; calls by dose curve; also: nearly all actives have a fitted effect of over 55% in size
Sm TGR inh: qHTS Assay for the Inhibitors of Schistosoma Mansoni Peroxiredoxins. Schistosoma mansoni thioredoxin glutathione reductase (TGR), Q962Y6. purified TGR, DTNB reduction, TNB absorbance 405 nm. Potency, µM (top dose mostly 114 µM), actives largely listed as inhibitors. hit rate 3% among 360,000. AID 485364, 2010; also: nearly all actives have a fitted effect of over 60% in size
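First, TGR (20 nM dispensed) and NADPH were mixed with compound. Second, a 15 min room-temperature incubation followed. Third, further NADPH and then DTNB were added to start the reaction. Finally, TNB absorbance was monitored kinetically.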
Large screens that a line does not name were inactive; ! = a repeat was not active. Rows were chosen to be rich in hits. Some 15% of all compounds tested hit in one or more screens of this group. Unless noted, calls follow the shape of the dose curve; as a rule, active = well fitted curve in the direction sought with a large enough effect; inconclusive = small, poorly fitted or top-dose-only effect, or another doubt; inactive = no such curve, though single readings can be large; an effect the other way counts as inactive or inconclusive.

O=C(NCc1ccco1)C1=CN2CCN(Cc3ccccc3)C(=O)N=C2O1	none (no result: Pf growth 96h, Pf growth 48h, HCV inh, SARS PLP yeast, Sm TGR inh)
CCOC(=O)C(=CNc1ccc(NC2=NCC(C)S2)cc1)C(=O)OCC (stereo unspecified)	HCMV antiviral -66, Pf growth 48h 9.3µM, HCV inh inconclusive
Cc1ccc(NC(=O)C2CCN(S(=O)(=O)c3ccc4c(c3)NC(=O)C(C)S4)CC2)cc1Cl (stereo unspecified)	HCMV antiviral -99.3, Pf growth 96h inconclusive, Pf growth 48h 13.1µM, HCV inh inconclusive
CC(C)CCN1CCN(Cc2nc3ccccc3s2)CC1CCO (stereo unspecified)	none
O=C(NC1=NCCS1)c1cc(-c2cccs2)nc2ccccc12	Pf growth 96h inconclusive
O=S(=O)(Nc1nc2ccccc2nc1-[n+]1cccc(N=C([O-])c2ccc(Cl)cc2)c1)c1ccccc1	HCMV antiviral inconclusive, Pf growth 96h 8.28µM, Pf growth 48h inconclusive
CN(CC(=O)Nc1ccccc1C(F)(F)F)C(=O)COc1ncnc2ccccc12	none
Cc1ccc(-c2nn(-c3ccccc3)cc2C=O)o1	Sm TGR inh 13µM
CCOc1ccccc1NC(=O)Cn1ncc2c(=O)oc3ccc(C)cc3c21	none (no result: Pf growth 96h, Pf growth 48h, HCV inh, SARS PLP yeast)
Cc1ccc(NC(=O)N2CCC(NC(=O)c3cccc(C)c3)CC2)cc1	Pf growth 96h 10.4µM, Pf growth 48h inconclusive, Sm TGR inh inconclusive
CCCOc1ccccc1-c1nc(SCC(=O)c2ccccc2)n[nH]1	none (no result: Pf growth 96h, Pf growth 48h, HCV inh, SARS PLP yeast)
CCOc1ccc(C(c2c(NC(=O)c3ccco3)sc(C)c2C)N2CCOCC2)cc1 (stereo unspecified)	Pf growth 96h 13µM, Pf growth 48h 5.2µM, HCV inh inconclusive
COC(=O)C1=C(c2ccc(F)cc2OCc2ccccc2)C[C@@H]2CC[C@H]1N2C(=O)NC1Cc2ccccc2C1	Pf growth 96h 1.7µM, Pf growth 48h inconclusive, HCV inh 11µM
CCOc1ccc(Cn2c3ccc(OC)cc3c3nc4ccccc4nc32)cc1	HCMV antiviral inconclusive
COC(=O)C1=C(c2ccc(F)cc2OCc2ccccc2)C[C@@H]2CC[C@H]1N2C(=O)NCCCc1ccccc1	Pf growth 96h 5.2µM, Pf growth 48h 12µM, HCV inh 10µM
Cc1ccc(-c2cc(C(=O)NC3=NCCS3)c3cc(Br)ccc3n2)o1	Pf growth 48h 9.3µM, Sm TGR inh 2.8µM (no result: HCMV antiviral)
O=C(CSc1nnc(SCc2ccccc2)s1)N/N=C/C=C\c1ccco1	HCMV antiviral inconclusive, Pf growth 96h inconclusive, Sm TGR inh 32µM
CCCCNc1cc(=O)oc2ccccc12	Pf growth 96h inconclusive, Pf growth 48h inconclusive, HCV inh inconclusive
CCOc1ccccc1C(=O)N1c2ccccc2Sc2ccccc21	Pf growth 96h inconclusive, HCV inh 11.2µM (no result: Pf growth 48h)
CC(C)C(NC(=O)c1ccccc1)c1nnc(SCC(=O)Nc2nccs2)n1C (stereo unspecified)	Pf growth 96h inconclusive, Pf growth 48h inconclusive
CC(=O)c1cccc(S(=O)(=O)NCC(C)(C)N2CCOCC2)c1	Sm TGR inh 39.8µM
CCn1c(SCC(=O)N/N=C/C=C/c2ccco2)nc2ccccc21	Sm TGR inh 14µM
O=C(Nc1c(C(=O)N2CCOCC2)cnn1-c1ccccc1)c1ccccc1F	none
Cc1ccc(NC(=O)C2CCN(S(=O)(=O)c3ccc4c(c3)CCCC(=O)N4)CC2)c(Br)c1	HCMV antiviral active!
CC(=O)N1CCN=C1SCc1cccc(C)c1	none
CN(C)C(=O)c1cn(-c2ccccc2)nc1-c1cc2ccccc2o1	HCMV antiviral inconclusive, Pf growth 48h inconclusive, HCV inh inconclusive
CCO[C@@H]1OC(C(=O)N2CCN(C)CC2)=C[C@H](C(C)(C)C)[C@H]1CCCO	none (no result: HCMV antiviral)
